ELG1 repair inh – blocks ELG1-dependent DNA repair in HEK293T cells | HEK293T ELG1-luciferase reporter, luminescence, 16 h; DNA damage induced by 5-fluorouridine | Potency, µM (series often up to 46.1 µM), for the others: top-dose activity change, negative = inhibition, actives largely listed as inhibitors | actives 2.3% (n = 330,000); further: on the % scale 0 is the no-effect control and ±100 the full control effect; nearly all actives have a fitted effect of over 55% in size
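5-Fluorouridine DNA damage + compound/DMSO, 2,000 cells/well, 16 h, 37 °C/5% CO2. ONE-Glo, 30 min RT, luminescence. Readout = decrease in reporter signal.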
IDH1 R132H inh – human IDH1 R132H inhibition | IDH1-R132H enzyme, NADPH consumption, diaphorase/resazurin fluorescence | Potency, µM (titrated, usually from 76.6 µM), for inactives: top-dose activity change, negative = inhibition, hits mostly inhibitors | actives 0.093% (n = 390,000); further: on the % scale 0 is the no-effect control and ±100 the full control effect; nearly all actives have a fitted effect of over 65% in size
Target sequence (O75874 whole entry R132H, stated change not applied): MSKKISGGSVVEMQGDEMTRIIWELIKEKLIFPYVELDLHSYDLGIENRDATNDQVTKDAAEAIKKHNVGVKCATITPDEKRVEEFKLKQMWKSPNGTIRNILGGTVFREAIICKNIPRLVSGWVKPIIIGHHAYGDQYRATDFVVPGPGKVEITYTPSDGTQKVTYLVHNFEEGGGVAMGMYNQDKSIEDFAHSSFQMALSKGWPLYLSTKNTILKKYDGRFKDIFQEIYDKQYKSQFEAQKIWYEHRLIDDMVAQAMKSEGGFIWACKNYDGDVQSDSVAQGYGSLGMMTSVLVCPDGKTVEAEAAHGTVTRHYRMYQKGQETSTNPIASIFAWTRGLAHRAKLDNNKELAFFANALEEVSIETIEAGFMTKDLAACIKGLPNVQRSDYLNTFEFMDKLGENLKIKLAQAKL
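IDH1-R132H (0.5 ug/mL) preincubated 30 min with compound, then NADPH (0.016 mM) and alpha-KG (2 mM) added; 80 min at RT, pH 7.5. Remaining NADPH coupled via diaphorase/resazurin to fluorescence (540/590 nm); concentration-response curves normalized to no-enzyme control.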
A549 viability – counter-screen for Nrf2 inhibitors: cytotoxicity in A549 cells. A549 ARE-Fluc cells, CellTiter-Fluor viability, 18-24 h. Potency, µM (titrated, usually from 46 µM), for the others: at the top dose activity change, negative = cytotoxicity, usual class: inhibitors. actives 0.16% (n = 390,000). AID 504648; further: on the % scale 0 is the no-effect control and ±100 the full control effect
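A549 ARE-Fluc cells in 5% FBS OPTI-MEM, 5000 cells/well, rested 2 h then exposed to compounds in concentration-response for 18-24 h at 37 °C. Viability by CellTiter-Fluor fluorescence (Ex 405/Em 525) after 30 min; luciferase luminescence (BugLite, 15 min, RT) read afterwards.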
Nrf2 inh – inhibitors of Nrf2 signaling; A549 ARE-Fluc reporter, luciferase luminescence, 18-24 h; Potency, µM (top dose mostly 46 µM), without a hit: top-dose activity change, negative = inhibition, hits mostly inhibitors; actives 2.1% (n = 360,000); AID 504444; further: on the % scale 0 is the no-effect control and ±100 the full control effect; nearly all actives have a fitted effect of over 60% in size
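In this cell-based qHTS, ARE-driven firefly luciferase in A549 cells reports Nrf2 activity; the luminescent signal after BugLite lysis is the measured value, with a prior CellTiter-Fluor read for cell health.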
Nrf2 ARE act – activates Nrf2 signaling; AREc32 ARE-luciferase reporter (MCF7-derived line), luminescence, 24 h; Potency, µM (doses to about 46.1 µM), without a hit: at the highest dose activation, hits mostly activators; actives 0.31% (n = 410,000); AID 624171; further: % of control where 0% means no effect; nearly all actives have a fitted effect of over 65% in size
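Cells of the AREc32 ARE-luciferase line are plated in OPTI-MEM containing 5% FBS and left overnight at 37 deg C. Compounds are pinned in, incubation continues 24 hr, and firefly luciferase signal is then measured.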
An asterisk follows results filed as active; ? = inconclusive; . = not tested or not shown; [ ] = another dose, or the depositor's remark. Compounds with a hit are over-represented: about 3.8% of the library has one in this group of screens. The call rests on the fitted dose curve; in most records, active means well fitted curve in the direction sought with a large enough effect; inconclusive means small, poorly fitted or top-dose-only effect, or another doubt; inactive means no such curve, though single readings can be large; an effect the other way counts as inactive or inconclusive. Potency means the concentration at half of the fitted maximal effect.

SMILES	ELG1 repair inh	IDH1 R132H inh	A549 viability	Nrf2 inh	Nrf2 ARE act
CCO[C@@H]1OC(C(=O)NCc2ccccc2)=C[C@H](c2ccc(C(F)(F)F)cc2)[C@H]1CCCO	?	8.4%	16.4µM*	13µM*	-1.0%
COc1cccc(Cl)c1NC(=O)N1CCN(c2ccnc3cc(Cl)ccc23)CC1	?	-1.2%	-25.0%	23.1µM*	5.0%
CCc1nnc(NC(=O)c2ccc(Cl)c(S(=O)(=O)N3CCc4ccccc4C3)c2)s1	?	-7.5%	-4.0%	18.4µM*	-0.7%
COc1ccc(C(=O)Nc2ccc(NC(=O)c3cccs3)cc2)cc1OC	.	0.0%	2.2%	-7.9%	5.7%
CCCCCn1c(=O)[nH]c2cc(C(=O)NC3CCN(Cc4ccccc4)CC3)ccc2c1=O	.	-0.3%	1.1%	-13.4%	2.3%
Oc1ccc(CNc2ccccc2F)c2cccnc12	?	6.6%	-20.1%	?	-0.8%
CCOC(=O)c1ccc(NC(=O)CCc2nc(-c3ccc(C)cc3)no2)cc1	14.6%	-0.2%	-19.3%	14.6µM*	3.9%
Cc1nc2sc(C(=O)N(C)c3ccccc3)c(NC(=O)c3ccccc3Cl)c2c(C)c1C	.	.	-3.7%	3.1%	-1.1%
CCn1c(=NC(=O)CS(=O)(=O)c2ccc(C)cc2)sc2cccc(OC)c21	-18.7%	-1.6%	-23.2%	23.1µM*	0.0%
O=C1C=CC(=O)N1Cc1ccccc1	-6.4%	-5.7%	?	16.4µM*	7.9%
CC(=O)c1c(C)[nH]c(C(=O)OCC(=O)Nc2cccc(S(=O)(=O)N(C)C)c2)c1C	13µM*	2.1%	-4.4%	?	-0.3%
CN1C(C(=O)c2ccccc2)=C(NC(=O)c2ccccc2Br)c2ccccc2S1(=O)=O	.	-7.0%	-13.6%	?	0.9%
O=C(NCc1cccnc1)/C(=C\c1ccc(-c2ccc(Br)cc2)o1)S(=O)(=O)c1ccccc1	20.6µM*	-23.5%	?	?	?
Cc1ccnc(Nc2nc(-c3c(C)nc4sccn34)cs2)c1	25.9µM*	1.4%	-12.1%	20.6µM*	-0.1%
CO[C@@]12[C@@H]3N[C@@H]3CN1C1=C(C(=O)C(N)=C(C)C1=O)[C@@H]2COC(N)=O	.	2.1%	?	10.3µM*	3.2%
Cc1ccc(N2CC(=O)Nc3c(sc4nc(C)cc(C)c34)C2=O)cc1	23.1µM*	3.3%	-9.3%	-23.1%	0.0%
COc1cc(NC(=O)COc2ccc(-n3ccnc3)cc2)cc(OC)c1	?	-7.8%	2.8%	?	0.1%
COc1cc2c(=O)c(C(=O)c3ccc(C)c(C)c3)cn(Cc3ccccc3F)c2cc1OC	.	?	20.6µM*	?	-3.5%
CC(C)(C)c1cnnn1-c1ccc(/C=N/Nc2ccc([N+](=O)[O-])cc2)cc1	?	-0.3%	16.4µM*	?	-1.6%
Cc1nc(-c2ccccn2)nc(SCC(=O)c2ccc(F)cc2)c1Cl	?	-5.4%	5.5%	9.5%	3.1%
COc1ccc(S(=O)(=O)N2CCCC2CNC(=O)C(=O)NC2CCCC2)cc1 (stereo not drawn)	.	4.5%	.	.	-1.3%
O=C(Nc1nc(-c2ccc([N+](=O)[O-])cc2)cs1)c1c(F)cccc1F	-1.4%	8.3%	-17.8%	?	0.7%
COc1ccc(S(=O)(=O)Nc2ccc(C)cc2)cc1N(C)S(=O)(=O)c1ccc(Cl)cc1	?	-3.6%	?	18.4µM*	4.6%
CCOc1ccc(OCC)c(Nc2cc(C)nc3nc(-c4ccco4)nn23)c1	.	-8.3%	2.5%	.	3.6%
COc1ccc([C@H]2CC(=O)C=C(c3cccc(Cl)c3O)C2)cc1OC	?	11.0%	-4.7%	9.1%	5.7%
SMILES	ELG1 repair inh	IDH1 R132H inh	A549 viability	Nrf2 inh	Nrf2 ARE act
O=C(NCc1ccccc1)C(c1ccccc1)N(Cc1ccc2c(c1)OCO2)C(=O)Cc1cccs1 (stereo not drawn)	16.4µM*	5.2%	-28.6%	?	-0.7%
COc1ccccc1N1CCN(C(=O)c2cc3cc(F)ccc3[nH]2)CC1	-20.3%	3.4%	-2.3%	?	6.1%
CCCCN(CC)C(=O)CSc1nc2n[nH]c(C)c2c(=N)n1-c1cccc(C)c1	?	-10.5%	0.3%	?	-1.4%
COc1ccc(NCc2n[nH]c(=O)c3ccccc23)cc1	?	10.6%	-1.5%	-27.1%	0.4%
Cc1csc(NC(=O)c2cc(-c3ccco3)nc3ccccc23)n1	20.6µM*	2.5%	3.3%	10.3%	3.98µM*
COc1ccc(NS(=O)(=O)c2cccs2)cc1S(=O)(=O)N1CCCCC1	-0.4%	3.6%	-9.6%	?	-0.2%
O=C(NCc1cccs1)C(=O)NCC(c1ccco1)N1CCN(c2ccc(F)cc2)CC1 (stereo not drawn)	?	9.3%	-18.5%	14.6µM*	0.6%
Cc1cccc(CNC(=O)c2cccc(NC(=O)N3CCSc4ncccc43)c2)c1	.	-0.3%	-1.2%	?	-0.3%
Clc1ccc(OCc2nnc(SCc3nc4ccccc4[nH]3)n2Cc2ccco2)cc1	16.4µM*	-1.3%	?	18.4µM*	3.1%
Cc1[nH]c2ccccc2c1SCCNC(=O)c1ccc(Br)o1	?	-3.7%	?	23.1µM*	4.3%
CSC1=NC(C)(C)C=C(/C=C/c2c(Cl)cccc2Cl)N1	-4.6%	-4.2%	3.7%	-22.6%	?
Cc1cccc(Nc2nc(N)c([N+](=O)[O-])c(N3CCN(C)CC3)n2)c1	?	-1.9%	0.2%	4.8%	7.3%
Oc1ccc(Br)cc1-c1cc(-c2ccco2)[nH]n1	7.3%	-0.7%	2.7%	.	3.55µM*
O=C1C(=Cc2ccco2)CCC1=Cc1ccco1	.	6.4%	?	-6.1%	18.5%
COc1ccccc1N=Nc1nc(-c2ccccc2)c(-c2ccccc2)[nH]1	23.1µM*	-0.4%	?	18.4µM*	3.7%
COc1ccccc1Nc1nc(NCc2ccco2)nc(N)c1[N+](=O)[O-]	18.3µM*	9.5%	-5.6%	-22.1%	-0.2%
N#Cc1ccc(-c2ccc(OCC(=O)Nc3cccnc3)cc2)cc1	14.6µM*	0.0%	-12.8%	7.31µM*	1.8%
COc1ccc(C(=O)/C=C/C(=O)N(Cc2ccc3c(c2)OCO3)C(C(=O)NC2CCCCC2)c2ccncc2)c(O)c1 (stereo not drawn)	7.31µM*	0.2%	6.5%	4.3%	9.3%
Cn1c(=O)c(C(=O)COC(=O)c2cc(-c3ccco3)nc3ccccc23)c(N)n(CC2CC2)c1=O	6.51µM*	.	.	.	.
Cn1c(=O)c2c(nc(CN3CCc4ccccc4C3)n2Cc2ccc(F)cc2)n(C)c1=O	.	3.4%	-5.7%	-4.1%	5.2%
Cc1noc(Cn2c(=O)c3cc4c(cc3n(CC(=O)Nc3ccccc3F)c2=O)OCO4)n1	.	-13.6%	2.4%	-4.9%	0.1%
O=C(CSc1nnc(-c2ccccc2)n1Cc1ccco1)Nc1ccc(S(=O)(=O)N2CCCC2)cc1	?	-1.1%	-25.5%	16.4µM*	2.6%
O=C(Cn1cnc2c(cnn2-c2ccccc2)c1=O)Nc1cc(S(=O)(=O)N2CCOCC2)ccc1Cl	23.1µM*	3.0%	-5.5%	?	2.6%

Screens as filed in PubChem.
